Assay in all cases: growth inhibition (% activity, log2 RLU normalised to DMSO / staurosporine); higher = more growth inhibition
Common to all, as to conditions: 33 µM

The test system of one assay is DIPGX29 (H3.3 K27M diffuse intrinsic pontine glioma line). In outline: (§1)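 Approved drugs were tested in triplicate at a single final concentration of about 33 μM for 7 days at 37 °C, 5% CO2, on pHGG cell lines and H9-derived neural stem cells. Readout was CellTiter-Glo luminescence, log2-transformed and scaled per plate to % activity between solvent and positive control wells. The median over replicates gives the growth-inhibition value.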

The test system of a further assay is DIPGX37 (H3.3 K27M diffuse intrinsic pontine glioma line). The method in brief: as §1
The subject of another assay is DIPGX7 (H3.3 K27M diffuse intrinsic pontine glioma line). The method in brief: as §1
Another assay relates to DIPGX9 (diffuse intrinsic pontine glioma line). In outline: as §1
The subject of another assay is HGGX39 (paediatric high-grade glioma line). The method in brief:
as §1

The next assay relates to HGGX6 (H3.3 G34R paediatric high-grade glioma line). In outline: as §1
For a further assay, the system named is HNSC. The method in brief: as §1
A further assay relates to SUDIPGIV (diffuse intrinsic pontine glioma line)
In outline: as §1

The test system of the next assay is SUDIPGVI (diffuse intrinsic pontine glioma line)
In outline: as §1

Another assay has as its system SUDIPGXIII (diffuse intrinsic pontine glioma line)
In outline: as §1

As to `CCCCC[C@H](O)/C=C/[C@H]1[C@H](O)CC(=O)[C@@H]1CCCCCCC(=O)O`, the growth inhibition with DIPGX29 was 1.8%; in the assay on DIPGX37, 0.835%; in the assay on DIPGX7, 1.87%; in the assay with DIPGX9 it was 1.68%; in the assay with HGGX39, 3.82%; in the assay with HGGX6, 4.44%. In addition, the growth inhibition in the assay with HNSC came to 0.983%; in the assay on SUDIPGIV, 2.69%; in the assay on SUDIPGVI, 1.52%; with SUDIPGXIII, 0.878%.
Take `NC(=O)N1c2ccccc2C=Cc2ccccc21`: the growth inhibition was -0.706% in the assay with DIPGX29; 3.98% in the assay with DIPGX37; 0.653% in the assay on DIPGX7; 1.56% with DIPGX9; 1.28% in the assay on HGGX39; 0.945% in the assay with HGGX6. Moreover, the growth inhibition in the assay on HNSC is 2.65%; in the assay on SUDIPGIV it was 0.457%; in the assay with SUDIPGVI, 1.8%; in the assay with SUDIPGXIII, -0.0848%.
With `O=NO`, the growth inhibition in the assay with DIPGX29 was 0.973%; in the assay on DIPGX37, 1.57%; in the assay with DIPGX7, -0.944%; in the assay on DIPGX9, 0.322%; in the assay on HGGX39, 0.656%; with HGGX6, 1.76%. Also, the growth inhibition in the assay on HNSC is -0.386%; in the assay with SUDIPGIV, -0.178%; in the assay with SUDIPGVI, 1.15%; in the assay with SUDIPGXIII, -0.00307%.
With `CCOC(=O)CC(=O)N1CCSC1COc1ccccc1OC` (stereo not given), the growth inhibition came to 2.29% in the assay with DIPGX29; 3.41% in the assay with DIPGX37; 3.11% with DIPGX7; 1.18% in the assay with DIPGX9; 5.96% with HGGX39; 2.78% with HGGX6. Besides, the growth inhibition in the assay with HNSC was 3.53%; with SUDIPGIV, 4.58%; in the assay on SUDIPGVI, 2.42%; in the assay on SUDIPGXIII, -0.201%.
Regarding `COc1cc2c(cc1Cc1cccc(Cl)c1F)c(=O)c(C(=O)O)cn2[C@H](CO)C(C)C`, the growth inhibition with DIPGX29 was determined as 1.03%; in the assay with DIPGX37, 1.4%; in the assay with DIPGX7 it was 3.52%; with DIPGX9, 3.93%; with HGGX39, 4.45%; in the assay with HGGX6, 0.0329%. The growth inhibition came out at 19.8% in the assay with HNSC, 9.68% in the assay on SUDIPGIV, 1.61% in the assay with SUDIPGVI and 5.02% in the assay with SUDIPGXIII.
Consider `CCCCOc1ccc(OCCCN2CCOCC2)cc1`, for which the growth inhibition in the assay with DIPGX29 was found to be 5.55%; in the assay on DIPGX37, 2.14%; with DIPGX7 it was 14.7%; in the assay with DIPGX9, 1.12%; in the assay on HGGX39 it was 8.05%; in the assay with HGGX6 it was 7.63%. Also, the growth inhibition with HNSC was 5.68%; in the assay on SUDIPGIV, 1.4%; in the assay on SUDIPGVI, 1.31%; with SUDIPGXIII, 1.81%.
For the molecule `CCCCCCCCCCC[C@@H](C[C@@H]1OC(=O)[C@H]1CCCCCC)OC(=O)[C@H](CC(C)C)NC=O`, the growth inhibition with DIPGX29 is -2.1%; in the assay with DIPGX37, -1.45%; in the assay with DIPGX7, -1.06%; with DIPGX9, -1.8%; in the assay with HGGX39 it was -0.97%; in the assay on HGGX6, 0.864%. Besides, the growth inhibition is -6.06% with HNSC, -1.86% in the assay on SUDIPGIV, -3.34% with SUDIPGVI and 0.12% in the assay on SUDIPGXIII.
As for `CCCOc1ccc2[nH]c(NC(=O)OC)nc2c1`, the growth inhibition in the assay on DIPGX29 is 6.12%; in the assay with DIPGX37, 5.82%; with DIPGX7, 6.31%; in the assay on DIPGX9 it was 9.95%; with HGGX39, 7.33%; in the assay on HGGX6, 9.96%. Moreover, the growth inhibition with HNSC was 66.6%; with SUDIPGIV, 11.4%; in the assay with SUDIPGVI, -1.9%; in the assay with SUDIPGXIII, 3.23%.
On to `C=C[C@H]1CN2CC[C@H]1C[C@H]2[C@H](O)c1ccnc2ccc(OC)cc12`, for which the growth inhibition was 2.06% in the assay on DIPGX29; 3.05% in the assay with DIPGX37; 2.14% in the assay with DIPGX7; 2.35% with DIPGX9; 3.17% in the assay on HGGX39; 1.13% in the assay on HGGX6. Besides, the growth inhibition is 2.99% with HNSC, 2.17% with SUDIPGIV, 4.23% in the assay on SUDIPGVI and -0.182% with SUDIPGXIII.

Values taken from the supplement of paper PMC8253809.
